According to PubChem BioAssay AID1159580 (chemical genetic matrix, 2015):
Screen size: about 5,500 compounds; about 2,000 (36%) were called active. About 18% were inconclusive and are not listed. Cut-off read from the data, not from the text of the source: active = normalized growth mostly below about 0.91 (no sharp cut-off); inconclusive = no clear call, values can overlap the other calls; inactive = mostly above about 0.92. The list shows a part of the results.

Experiment: chemical genetic growth profiling, strain panel (AID 1159580);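 note: tested at 20 µM; growth read once vehicle control cultures reached saturation at 30 °C; 1 = growth at the plate median or of vehicle wells; lower values mean less growth of the strain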
Details: S. cerevisiae deletion strains, growth OD
[1] = locus YAL040C, strain CLN3, hits give low values
[2] = locus YCL061C, strain MRC1 (second series), hits give low values
[3] = locus YDR363W, strain ESC2, hits give low values
[4] = locus YER002W, strain NOP16, hits give low values
[5] = locus YMR307W, strain GAS1, hits give low values
[6] = locus YNL175C, strain NOP13, hits give low values
[7] = locus YNL197C, strain WHI3, hits give low values
[8] = locus YNL224C, strain SQS1, hits give low values
[9] = locus YOR083W, strain WHI5 (second series), hits give low values
[10] = locus YPL055C, strain LGE1, hits give low values
[11] = locus YAL013W, strain DEP1, hits give low values
[12] = locus YBR229C, strain ROT2, hits give low values
[13] = locus YDL101C, strain DUN1, hits give low values
[14] = locus YEL061C, strain CIN8, hits give low values
[15] = locus YGR078C, strain PAC10, hits give low values
[16] = locus YGR229C, strain SMI1, hits give low values
[17] = locus YHR030C, strain SLT2, hits give low values
[18] = locus YJL187C, strain SWE1, hits give low values
[19] = locus YJR043C, strain POL32, hits give low values
[20] = locus YKL190W, strain CNB1, hits give low values
[21] = locus YLR039C, strain RIC1, hits give low values
[22] = locus YLR262C, strain YPT6, hits give low values
[23] = locus YMR263W, strain SAP30, hits give low values
[24] = locus YNL153C, strain GIM3, hits give low values
[25] = locus YPL241C, strain CIN2, hits give low values
[26] = locus YDR150W, strain NUM1, hits give low values
[27] = locus YNL322C, strain KRE1, hits give low values

Measured: normalized growth

Nc1nc2ccc(Cl)cc2c2nc(-c3ccco3)nn12
active: [1] 0.734 | [4] 0.74 | locus YNL128W, strain TEP1, hits give low values 0.632 | [6] 0.664 | [7] 0.81 | [8] 0.729 | [9] 0.473
inactive: [2] 0.988 | [3] 0.926 | [5] 0.969 | [10] 0.909

CC(=O)O[C@@](C)(CCC=C(C)C)C1CC=C(C)CC1 (stereo not given in full)
inactive: [11] 1.02 | locus YAL021C, strain ccr4, hits give low values 1.01 | locus YAL026C, strain drs2, hits give low values 0.989 | locus YAL030W, strain snc1, hits give low values 0.987 | locus YBL061C, strain skt5, hits give low values 0.979 | locus YBR009C, strain hhf1, hits give low values 1.01 | locus YBR021W, strain FUR4, hits give low values 1.03 | locus YBR023C, strain chs3, hits give low values 0.986 | locus YBR171W, strain sec66, hits give low values 0.981 | [12] 1.02 | locus YBR231C, strain swc5, hits give low values 0.996 | locus YBR279W, strain paf1, hits give low values 0.987 | locus YCL011C, strain gbp2, hits give low values 0.983 | locus YCL016C, strain dcc1, hits give low values 0.996 | locus YCL029C, strain bik1, hits give low values 0.992 | locus YCL069W, strain vba3, hits give low values 0.983 | locus YCR088W, strain abp1, hits give low values 0.983 | locus YDL005C, strain med2, hits give low values 0.978 | locus YDL035C, strain GPR1, hits give low values 1.01 | locus YDL040C, strain nat1, hits give low values 0.988 | locus YDL074C, strain BRE1, hits give low values 1.03 | [13] 1.03 | locus YDL185W, strain tfp1, hits give low values 0.988 | locus YDL192W, strain arf1, hits give low values 1 | locus YDR001C, strain nth1, hits give low values 0.991 | locus YDR069C, strain doa4, hits give low values 0.966 | locus YDR101C, strain arx1, hits give low values 0.97 | locus YDR137W, strain rgp1, hits give low values 0.976 | locus YDR159W, strain sac3, hits give low values 0.982 | locus YDR162C, strain NBP2, hits give low values 1.05 | locus YDR195W, strain ref2 0.982 | locus YDR297W, strain sur2, hits give low values 0.974 | locus YDR318W, strain mcm21, hits give low values 0.997 | locus YDR334W, strain swr1, hits give low values 0.985 | locus YDR335W, strain msn5, hits give low values 0.986 | locus YDR388W, hits give low values 0.994 | locus YDR392W, strain spt3, hits give low values 0.973 | locus YDR502C, strain sam2, hits give low values 0.978 | locus YEL003W, strain gim4, hits give low values 0.993 | locus YEL037C, strain rad23, hits give low values 0.991 | locus YEL061C, strain CIN8 (second series), hits give low values 0.978 | [14] 1.02 | locus YER015W, strain faa2, hits give low values 0.994 | locus YER016W, strain bim1, hits give low values 0.992 | locus YER110C, hits give low values 0.985 | locus YER111C, strain swi4, hits give low values 0.981 | locus YER155C, strain BEM2 (second series), hits give low values 1.01 | locus YER155C, strain BEM2, hits give low values 1.02 | locus YER167W, strain BCK2, hits give low values 1 | locus YFR010W, strain ubp6, hits give low values 0.973 | locus YGL078C, strain dbp3, hits give low values 0.995 | locus YGL086W, strain mad1, hits give low values 0.991 | locus YGL167C, strain pmr1, hits give low values 0.991 | locus YGL173C, strain kem1, hits give low values 0.984 | locus YGL227W, strain vid30, hits give low values 0.986 | locus YGL240W, strain doc1, hits give low values 0.992 | locus YGL248W, strain PDE1, hits give low values 1.05 | locus YGL253W, strain hxk2, hits give low values 0.987 | [15] 1.05 | locus YGR135W, strain pre9, hits give low values 1.02 | [16] 0.998 | locus YGR252W, strain gcn5, hits give low values 1.01 | locus YHR013C, strain ard1, hits give low values 1 | locus YHR027C, strain rpn1, hits give low values 0.983 | [17] 1.02 | locus YHR079C, strain IRE1 (second series), hits give low values 0.985 | locus YHR094C, strain hxt1, hits give low values 1 | locus YHR129C, strain ARP1, hits give low values 1.02 | locus YHR142W, strain chs7, hits give low values 0.999 | locus YHR200W, strain rpn10, hits give low values 0.992 | locus YIL066C, strain RNR3, hits give low values 1.04 | locus YIL073C, strain SPO22, hits give low values 1 | locus YIL125W, strain kgd1, hits give low values 1 | locus YIR030C, strain dcg1, hits give low values 0.992 | locus YJL092W, strain hpr5, hits give low values 0.988 | locus YJL095W, strain BCK1 (second series), hits give low values 0.998 | locus YJL095W, strain BCK1, hits give low values 1.06 | locus YJL115W, strain asf1, hits give low values 0.989 | locus YJL129C, strain trk1, hits give low values 0.981 | locus YJL134W, strain LCB3, hits give low values 1.01 | locus YJL154C, strain vps35, hits give low values 0.984 | locus YJL164C, strain tpk1, hits give low values 0.994 | locus YJL166W, strain qcr8, hits give low values 0.983 | locus YJL168C, strain set2, hits give low values 0.999 | locus YJL187C, strain SWE1 (second series), hits give low values 1.04 | [18] 0.991 | [19] 1.04 | locus YKL009W, strain mrt4, hits give low values 0.962 | locus YKL068W, hits give low values 0.997 | locus YKL085W, strain MDH1 (second series), hits give low values 0.994 | locus YKL085W, strain MDH1, hits give low values 0.994 | locus YKL160W, strain elf1, hits give low values 0.993 | [20] 1.01 | locus YKR001C, strain vps1, hits give low values 0.987 | locus YKR026C, strain gcn3, hits give low values 0.99 | locus YKR091W, strain srl3, hits give low values 0.982 | locus YLL001W, strain dnm1, hits give low values 0.993 | locus YLL026W, hits give low values 0.985 | locus YLL041C, strain sdh2, hits give low values 1.01 | locus YLR027C, strain aat2, hits give low values 0.985 | [21] 1.05 | locus YLR058C, strain SHM2, hits give low values 1.04 | locus YLR102C, strain apc9, hits give low values 0.986 | locus YLR221C, strain rsa3, hits give low values 0.972 | locus YLR258W, strain gsy2, hits give low values 1.01 | locus YLR262C, strain YPT6 (second series), hits give low values 0.959 | [22] 1.04 | locus YLR268W, strain sec22, hits give low values 1 | locus YLR320W, strain mms22, hits give low values 0.975 | locus YLR330W, strain CHS5, hits give low values 1.03 | locus YLR342W, strain FKS1 (second series), hits give low values 1.09 | locus YLR342W, strain FKS1, hits give low values 0.974 | locus YLR357W, strain rsc2, hits give low values 0.951 | locus YLR370C, strain arc18, hits give low values 0.983 | locus YLR371W, strain rom2, hits give low values 0.997 | locus YLR384C, strain iki3, hits give low values 0.973 | locus YLR418C, strain cdc73, hits give low values 0.988 | locus YML016C, strain PPZ1, hits give low values 1.02 | locus YML032C, strain rad52, hits give low values 1.01 | locus YML120C, strain ndi1, hits give low values 0.985 | locus YML124C, strain tub3, hits give low values 0.992 | locus YMR058W, strain fet3, hits give low values 0.995 | locus YMR078C, strain ctf18, hits give low values 0.971 | locus YMR125W, strain sto1, hits give low values 0.983 | locus YMR129W, hits give low values 1 | locus YMR205C, strain PFK2, hits give low values 0.988 | locus YMR223W, strain ubp8, hits give low values 1.04 | locus YMR231W, strain pep5, hits give low values 0.994 | [23] 1.04 | [5] 1.11 | locus YNL067W, strain RPL9B, hits give low values 1.04 | locus YNL071W, strain lat1, hits give low values 0.99 | [24] 1.04 | locus YNL209W, strain ssb2, hits give low values 0.984 | locus YNL233W, strain BNI4, hits give low values 1.04 | locus YNL248C, strain rpa49, hits give low values 0.975 | locus YNL250W, strain rad50, hits give low values 1.01 | locus YNL271C, strain bni1, hits give low values 0.998 | locus YNL298W, strain CLA4, hits give low values 0.996 | locus YNL307C, strain MCK1, hits give low values 0.996 | locus YNL322C, strain KRE1 (second series), hits give low values 0.99 | locus YNR049C, strain mso1, hits give low values 1 | locus YNR052C, strain pop2, hits give low values 0.995 | locus YOL006C, strain TOP1, hits give low values 1.14 | locus YOL012C, strain htz1 0.898 | locus YOL147C, strain pex11, hits give low values 0.984 | locus YOR001W, strain rrp6, hits give low values 0.973 | locus YOR061W, strain CKA2, hits give low values 1.03 | locus YOR069W, strain VPS5, hits give low values 1.01 | locus YOR070C, strain gyp1, hits give low values 0.982 | locus YOR080W, strain dia2, hits give low values 0.991 | locus YOR083W, strain WHI5, hits give low values 0.999 | locus YOR106W, strain vam3, hits give low values 0.975 | locus YOR136W, strain idh2, hits give low values 0.988 | locus YOR144C, strain elg1, hits give low values 0.983 | locus YOR184W, strain ser1, hits give low values 0.962 | locus YOR265W, strain rbl2, hits give low values 1 | locus YOR270C, strain vph1, hits give low values 0.915 | locus YOR290C, strain snf2, hits give low values 0.989 | locus YOR316C, strain cot1, hits give low values 1.01 | locus YPL051W, strain arl3, hits give low values 1.01 | locus YPL078C, strain atp4, hits give low values 1.02 | locus YPL106C, strain sse1, hits give low values 1 | locus YPL240C, strain hsp82, hits give low values 0.974 | [25] 1.01 | locus YPR119W, strain clb2, hits give low values 0.997 | locus YPR141C, strain kar3, hits give low values 0.997 | locus YPR163C, strain tif3, hits give low values 1 | locus YPR167C, strain met16, hits give low values 1 | strain wtn01, hits give low values 0.987

O=c1[nH]c2cccnc2[nH]c1=O
inactive: [11] 0.999 | [12] 1.02 | [13] 1.01 | [26] 0.995 | [14] 1 | [15] 1.01 | [16] 0.997 | [17] 1.03 | locus YHR087W, strain rtc3, hits give low values 1 | [18] 0.992 | [19] 1.01 | locus YJR075W, strain HOC1, hits give low values 0.969 | [20] 0.995 | [21] 1 | locus YLR058C, strain SHM2 (second series), hits give low values 1 | locus YLR085C, strain ARP6, hits give low values 1.01 | [22] 0.979 | locus YML094W, strain GIM5, hits give low values 1.02 | locus YMR219W, strain ESC1, hits give low values 1.03 | [23] 1.01 | [24] 1.04 | locus YNL298W, strain CLA4 (second series), hits give low values 1.04 | [27] 0.998 | locus YNR030W, strain Alg12, hits give low values 1.01 | [10] 0.965 | [25] 1.01 | locus YPR135W, strain CTF4, hits give low values 1.06

O=c1[nH]c2ccccc2c2ccccc12
inactive: [1] 1.04 | [2] 1 | [26] 0.983 | [3] 1.01 | [4] 0.987 | [5] 0.979 | [6] 0.975 | [7] 0.967 | [8] 1.01 | [27] 0.983 | [9] 0.945
active: [24] 0.779
